Measured values from PubChem BioAssay (NCATS).
“And” between values parts separate entries of the source, which are not always exact repeats. Identical values can stand only once. Records with an inconclusive call do not appear. The source made the active and inactive calls. The call rests on the fitted dose curve; in most records, active means well fitted curve in the direction sought with a large enough effect; inconclusive means small, poorly fitted or top-dose-only effect, or another doubt; inactive means no such curve, though single readings can be large; an effect the other way counts as inactive or inconclusive.

Columns and labels:
CRL-7250 = normal cell line; assay: Cytotoxic Profiling of Annotated Libraries Using Quantitative High-Throughput Screening (AID 1296008); conditions: Five cell lines viability, CellTiter-Glo ATP luminescence, 48-72 h; max response: active compounds read low; further: nearly all actives have a fitted effect of over 60% in size; further: potency means the concentration at half of the fitted maximal effect
Method in brief: (§1)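 Cytotoxicity was measured as CellTiter-Glo ATP luminescence, read after 10 min at room temperature. Compound treatment of the cells lasted 48 or 72 hr at 37 degrees Celsius in a qHTS format.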

HEK293 = assay: as above; conditions: Five cell lines viability, CellTiter-Glo ATP luminescence, 48-72 h; max response: active compounds read low
Method in brief: as §1

HaCat [1] = assay: as above; conditions: Five cell lines viability, CellTiter-Glo ATP luminescence, 48-72 h; max response: active compounds read low
Method in brief: as §1

KB-3-1 = assay: as above; conditions: Five cell lines viability, CellTiter-Glo ATP luminescence, 48-72 h; max response: active compounds read low
Method in brief: as §1

NIH3T3 [2] = assay: as above; conditions: Five cell lines viability, CellTiter-Glo ATP luminescence, 48-72 h; max response: active compounds read low
Method in brief: as §1

MCC-13 = assay: qHTS assay to identify novel small-molecules to repurpose for Merkel cell carcinoma treatment (AID 1296009); conditions: MCC and control cell lines, CellTiter-Glo viability, 72 h; series mostly up to 46 µM; further: nearly all actives have a fitted effect of over 60% in size; further: potency means the concentration at half of the fitted maximal effect
Method in brief: (§2)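 Cell viability measured by CellTiter-Glo following 72 hr compound treatment at 37 degree celsius, with NPC and MIPE libraries tested in 8- and 11-point concentration series.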

MCC-26 = assay: as above; conditions: MCC and control cell lines, CellTiter-Glo viability, 72 h; series mostly up to 46 µM
Method in brief: as §2

MKL-1 = assay: as above; conditions: MCC and control cell lines, CellTiter-Glo viability, 72 h; series mostly up to 46 µM
Method in brief: as §2

MKL-2 = assay: as above; conditions: MCC and control cell lines, CellTiter-Glo viability, 72 h; series mostly up to 46 µM
Method in brief: as §2

NIH3T3 [3] = assay: as above; conditions: MCC and control cell lines, CellTiter-Glo viability, 72 h; series mostly up to 44.8 µM
Method in brief: as §2

UISO = assay: as above; conditions: MCC and control cell lines, CellTiter-Glo viability, 72 h; series mostly up to 46 µM
Method in brief: as §2

WaGa = assay: as above; conditions: MCC and control cell lines, CellTiter-Glo viability, 72 h; series mostly up to 46 µM
Method in brief: as §2

HACAT [4] = assay: as above; conditions: MCC and control cell lines, CellTiter-Glo viability, 72 h; at 44.8 µM (top of the series) unless noted
Method in brief: as §2

HEK293T [5] = assay: as above; conditions: MCC and control cell lines, CellTiter-Glo viability, 72 h; at 44.8 µM (top of the series) unless noted
Method in brief: as §2

C33A = assay: Primary qHTS to identify gynecologic anti-cancer compounds using libraries of approved drugs and bioactive compounds (AID 1345084); conditions: Gynecologic cancer cell panel viability, ATPlite luminescence, 48 h; series mostly up to 57.5 µM; further: nearly all actives have a fitted effect of over 55% in size
Method in brief: (§3)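 Measured: luminescence after ATPlite addition (15 min, RT). Exposure: 48 h, 37 C, 5% CO2.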

CAOV3 = assay: as above; conditions: Gynecologic cancer cell panel viability, ATPlite luminescence, 48 h; series mostly up to 57.5 µM
Method in brief: as §3

Es-2 = assay: as above; conditions: Gynecologic cancer cell panel viability, ATPlite luminescence, 48 h; series mostly up to 57.5 µM
Method in brief: as §3

HeLa = assay: as above; conditions: Gynecologic cancer cell panel viability, ATPlite luminescence, 48 h; series mostly up to 57.5 µM
Method in brief: as §3

Hek293T [6] = assay: as above; conditions: Gynecologic cancer cell panel viability, ATPlite luminescence, 48 h, control line for the selectivity index; series mostly up to 57.5 µM
Method in brief: as §3

CASKI = assay: as above; conditions: Gynecologic cancer cell panel viability, ATPlite luminescence, 48 h; series mostly up to 57.5 µM
Method in brief: as §3
On the % scale 0 is the no-effect control and ±100 the full control effect.

CCOC(=O)N1c2ccc(C(F)(F)F)cc2[C@@H](N(Cc2cc(C(F)(F)F)cc(C(F)(F)F)c2)C(=O)OC)C[C@H]1CC
inactive: max response (HEK293) -0.609% | max response (HaCat [1]) 3.49% | max response (KB-3-1) 1.68% | outcome (NIH3T3 [2]) | Potency (MCC-13) | Potency (MCC-26) | Potency (MKL-1) | Potency (MKL-2) | Potency (NIH3T3 [3]) | Potency (UISO) | Potency (WaGa)
active: Potency (CRL-7250) 14.8 µM

CC(C)CN(C[C@H](O)[C@H](Cc1ccccc1)NC(=O)O[C@H]1CCOC1)S(=O)(=O)c1ccc(N)cc1
inactive: max response (CRL-7250) 0.909% | max response (HEK293) -14.4% | max response (HaCat [1]) -15.1% | outcome (KB-3-1) | max response (NIH3T3 [2]) 1.75% | Potency (MCC-13) | Potency (MCC-26) | Potency (MKL-1) | Potency (MKL-2) | Potency (UISO) | Potency (WaGa)

CC[C@H](C=C[C@@H](C)[C@H]1CC[C@H]2[C@@H]3CC=C4C[C@@H](O)CC[C@]4(C)[C@@H]3CC[C@]12C)C(C)C
inactive: max response (CRL-7250) -16.3% | max response (HEK293) 3.5% | max response (HaCat [1]) -3.88% | max response (KB-3-1) 2.61% | max response (NIH3T3 [2]) 3.97% | Potency (MCC-13) | Potency (MCC-26) | Potency (MKL-1) | Potency (MKL-2) | Potency (UISO) | Potency (WaGa)

COc1cc(N2CCN(C)CC2)ccc1Nc1nc(N)c(C(=O)c2c(Cl)cccc2Cl)s1
inactive: max response (CRL-7250) -21% | outcome (HaCat [1]) | max response (KB-3-1) -5.11% | outcome (HACAT [4]) | Potency (MCC-13) | Potency (MCC-26) | Potency (MKL-1) | Potency (MKL-2) | Potency (UISO) | Potency (WaGa)
active: Potency (HEK293) 23.5 µM

Cn1cc(-c2ccc3nnc(Sc4ccc5ncccc5c4)n3n2)cn1
inactive: max response (CRL-7250) -0.0054% | outcome (HEK293) | max response (HaCat [1]) 1.95% | max response (KB-3-1) 3.63% | outcome (HEK293T [5]) | Potency (MCC-13) | Potency (MCC-26) | Potency (MKL-1) | Potency (MKL-2) | Potency (UISO) | Potency (WaGa)

CCCCOCCOc1nc(-c2ccc(C(=O)O)c(F)c2)sc1C
inactive: max response (CRL-7250) -34.6% | max response (HEK293) -11.4% | max response (HaCat [1]) -22% | max response (KB-3-1) -5.21% | max response (NIH3T3 [2]) -20.6% | Potency (MCC-13) | Potency (MCC-26) | Potency (MKL-1) | Potency (MKL-2) | Potency (UISO) | Potency (WaGa)

COc1cc(C=CC(=O)O)ccc1O
inactive: max response (CRL-7250) 1.23% | max response (HEK293) -0.866% | max response (HaCat [1]) -11.1% | max response (KB-3-1) 4.21% | outcome (NIH3T3 [2]) | Potency (MCC-13) | Potency (MCC-26) | Potency (MKL-1) | Potency (MKL-2) | Potency (NIH3T3 [3]) | Potency (UISO) | Potency (WaGa)

CC[C@H](C)C(=O)O[C@H]1C[C@H](O)C=C2C=C[C@H](C)[C@H](CC[C@@H](O)C[C@@H](O)CC(=O)O)[C@H]21
inactive: max response (CRL-7250) -6.33% | max response (HEK293) 0.44% | max response (HaCat [1]) -9.82% | max response (KB-3-1) 7.09% and -6.87% | max response (NIH3T3 [2]) -3.34% | Potency (MCC-13) | Potency (MCC-26) | Potency (MKL-1) | Potency (MKL-2) | Potency (UISO) | Potency (WaGa)

Cc1cc(C(C)Nc2ccccc2)c2nc(N3CCOCC3)cc(=O)n2c1 (stereo not given)
inactive: max response (CRL-7250) -10.1% | max response (HEK293) -5.74% and -23.1% | max response (HaCat [1]) -24% | outcome (KB-3-1) | Potency (MCC-13) | Potency (MKL-1) | Potency (MKL-2) | Potency (UISO) | Potency (WaGa) | Potency (C33A) | Potency (CAOV3) | Potency (Es-2) | Potency (HeLa) | Potency (Hek293T [6])
active: Potency (NIH3T3 [2]) 4610 nM

Cc1cc(-c2ncc(CC(=O)Nc3ccc(-c4cnccn4)cn3)cc2C)ccn1
inactive: max response (HaCat [1]) -23.2% and -10.9% | max response (NIH3T3 [2]) -16.2% and -6.07% | Potency (MCC-13) | Potency (MCC-26) | Potency (CAOV3) | Potency (CASKI) | Potency (HeLa)
active: Potency (CRL-7250) 10.5 µM and 6.51 µM | Potency (HEK293) 9.35 µM and 8.2 µM

Cc1nc2c([nH]1)CCN(C(=O)c1ccc(NC(=O)c3ccccc3-c3ccccc3)cc1)c1ccccc1-2
inactive: max response (CRL-7250) 1.7% and 3.01% | max response (HaCat [1]) -0.498% | outcome (HaCat [1]) | max response (KB-3-1) 0.364% and -8.3% | max response (NIH3T3 [2]) 4.2% | outcome (NIH3T3 [2]) | outcome (HACAT [4]) | Potency (MCC-13) | Potency (MCC-26) | Potency (MKL-1) | Potency (MKL-2) | Potency (NIH3T3 [3]) | Potency (UISO) | Potency (WaGa) | Potency (C33A) | Potency (CAOV3) | Potency (CASKI) | Potency (Es-2) | Potency (HeLa) | Potency (Hek293T [6])

CC[C@]1(O)C[C@H]2CN(CCC3=c4ccccc4=N[C]3[C@@](C(=O)OC)(c3cc4c(cc3OC)N(C)[C@H]3[C@@](O)(C(N)=O)[C@H](O)[C@]5(CC)C=CCN6CC[C@]43[C@@H]65)C2)C1
inactive: max response (HaCat [1]) -10.4%
active: Potency (CRL-7250) 0.0935 µM | Potency (HEK293) 0.0166 µM | Potency (KB-3-1) 5.9 nM | Potency (MKL-1) 3.7 nM | Potency (MKL-2) 46.9 nM
